# Laboratory results taken from the supplement of paper PMC4022240.
# ± gives the standard deviation.
# T1: HaloTag-ATRX ADD domain (163-292)
# T1 chain: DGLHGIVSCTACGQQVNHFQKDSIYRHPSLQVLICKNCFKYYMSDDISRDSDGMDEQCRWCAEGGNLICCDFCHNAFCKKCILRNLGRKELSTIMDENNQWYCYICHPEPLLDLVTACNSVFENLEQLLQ
# Key:
# Assay in all cases: peptide microarray binding signal (635 nm), min-max normalized on array (fraction of array maximum); higher = stronger binding
# [1] = target: T1, HaloTag-ATRX ADD domain (163-292)
# In short: (§1)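 Arrays carried histone 13-mer peptide–cellulose conjugates printed in triplicate on nitrocellulose alongside a Cy3 tracer. After overnight blocking at 4°C, they were incubated for 1 h at 4°C with biotin-labelled HaloTag reader fusions (10 nM to 1 μM) plus streptavidin-Alexa Fluor 647, or with rabbit histone antibodies (1:10,000 to 1:2,000) plus anti-rabbit Alexa 647. Scanning on an Axon GenePix 4000B used 635 nm for signal and 532 nm for misprints. The binding signal reported is each triplicate's mean spot intensity after per-library min-max scaling.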
# [2] = target: HaloTag-ING2 PHD (mouse Ing2 200-280)
# In short: as §1
# [3] = target: anti-H3K4me3 antibody ab8580
# In short: as §1
# [4] = target: anti-H3K9me3 antibody ab8898
# In short: as §1
# [5] = peptide region: H3 11-23, peptide modifications: H3R17me2a H3K18me1, binder concentration: 1:2,000 dilution
# [6] = peptide region: H3 11-23, peptide modifications: H3R17me2a H3K18me1, binder concentration: 1:10,000 dilution
# [7] = peptide region: H3 20-32, peptide modifications: H3K23ac H3K27ac, binder concentration: 1:2,000 dilution
# [8] = peptide region: H3 20-32, peptide modifications: H3K23ac H3K27ac, binder concentration: 1:10,000 dilution
# [9] = peptide region: H3 11-23, peptide modifications: H3R17me2a H3K18me3, binder concentration: 1:2,000 dilution
# [10] = peptide region: H3 11-23, peptide modifications: H3R17me2a H3K18me3, binder concentration: 1:10,000 dilution
# [11] = peptide region: H3 20-32, peptide modifications: H3K23ac, binder concentration: 1:2,000 dilution
# [12] = peptide region: H3 20-32, peptide modifications: H3K23ac, binder concentration: 1:10,000 dilution
# [13] = peptide region: H3 11-23, peptide modifications: H3R17me2a, binder concentration: 1:2,000 dilution
# [14] = peptide region: H3 11-23, peptide modifications: H3R17me2a, binder concentration: 1:10,000 dilution
binder,measurement,setting,value
TGGKAPRKQLATK [H3 11-23 T G G K A P Rme2a Kme Q L A T K],peptide microarray binding signal,"[1]; peptide region: H3 11-23, peptide modifications: H3R17me2a H3K18me1, binder concentration: 50 nM",0.0073 ± 0.00016
same,peptide microarray binding signal,"[1]; peptide region: H3 11-23, peptide modifications: H3R17me2a H3K18me1, binder concentration: 500 nM",0.0126 ± 0.0004
same,peptide microarray binding signal,"[2]; peptide region: H3 11-23, peptide modifications: H3R17me2a H3K18me1, binder concentration: 10 nM",0.00949 ± 0.00068
same,peptide microarray binding signal,"[2]; peptide region: H3 11-23, peptide modifications: H3R17me2a H3K18me1, binder concentration: 100 nM",0.0322 ± 0.008
same,peptide microarray binding signal,[3]; [5],0.00823 ± 0.0013
same,peptide microarray binding signal,[3]; [6],0.00496 ± 0.00085
same,peptide microarray binding signal,[4]; [5],0.00281 ± 0.00028
same,peptide microarray binding signal,[4]; [6],0.00173 ± 1.7e-05
LATKAARKSAPAT [H3 20-32 L A T Kac A A R Kac S A P A T],peptide microarray binding signal,"[1]; peptide region: H3 20-32, peptide modifications: H3K23ac H3K27ac, binder concentration: 50 nM",0.0196 ± 0.0013
same,peptide microarray binding signal,"[1]; peptide region: H3 20-32, peptide modifications: H3K23ac H3K27ac, binder concentration: 500 nM",0.0397 ± 0.0034
same,peptide microarray binding signal,"[2]; peptide region: H3 20-32, peptide modifications: H3K23ac H3K27ac, binder concentration: 10 nM",0.0424 ± 0.0038
same,peptide microarray binding signal,"[2]; peptide region: H3 20-32, peptide modifications: H3K23ac H3K27ac, binder concentration: 100 nM",0.0536 ± 0.0026
same,peptide microarray binding signal,[3]; [7],0.0164 ± 0.0012
same,peptide microarray binding signal,[3]; [8],0.0172 ± 0.00041
same,peptide microarray binding signal,[4]; [7],0.016 ± 0.002
same,peptide microarray binding signal,[4]; [8],0.00848 ± 0.00094
TGGKAPRKQLATK [H3 11-23 T G G K A P Rme2a Kme3 Q L A T K],peptide microarray binding signal,"[1]; peptide region: H3 11-23, peptide modifications: H3R17me2a H3K18me3, binder concentration: 50 nM",0.0133 ± 0.00073
same,peptide microarray binding signal,"[1]; peptide region: H3 11-23, peptide modifications: H3R17me2a H3K18me3, binder concentration: 500 nM",0.0186 ± 0.0037
same,peptide microarray binding signal,"[2]; peptide region: H3 11-23, peptide modifications: H3R17me2a H3K18me3, binder concentration: 10 nM",0.0148 ± 0.0037
same,peptide microarray binding signal,"[2]; peptide region: H3 11-23, peptide modifications: H3R17me2a H3K18me3, binder concentration: 100 nM",0.0224 ± 0.0093
same,peptide microarray binding signal,[3]; [9],0.284 ± 0.098
same,peptide microarray binding signal,[3]; [10],0.305 ± 0.1
same,peptide microarray binding signal,[4]; [9],0.0475 ± 0.015
same,peptide microarray binding signal,[4]; [10],0.0213 ± 0.0043
LATKAARKSAPAT [H3 20-32 L A T Kac A A R K S A P A T],peptide microarray binding signal,"[1]; peptide region: H3 20-32, peptide modifications: H3K23ac, binder concentration: 50 nM",0.00514 ± 8.6e-05
same,peptide microarray binding signal,"[1]; peptide region: H3 20-32, peptide modifications: H3K23ac, binder concentration: 500 nM",0.00843 ± 0.00057
same,peptide microarray binding signal,"[2]; peptide region: H3 20-32, peptide modifications: H3K23ac, binder concentration: 10 nM",0.0139 ± 0.0003
same,peptide microarray binding signal,"[2]; peptide region: H3 20-32, peptide modifications: H3K23ac, binder concentration: 100 nM",0.021 ± 0.00086
same,peptide microarray binding signal,[3]; [11],0.00479 ± 0.00097
same,peptide microarray binding signal,[3]; [12],0.00388 ± 0.00011
same,peptide microarray binding signal,[4]; [11],0.002703 ± 1.4e-05
same,peptide microarray binding signal,[4]; [12],0.00265 ± 8.4e-05
TGGKAPRKQLATK [H3 11-23 T G G K A P Rme2a K Q L A T K],peptide microarray binding signal,"[1]; peptide region: H3 11-23, peptide modifications: H3R17me2a, binder concentration: 50 nM",0.0047 ± 0.00017
same,peptide microarray binding signal,"[1]; peptide region: H3 11-23, peptide modifications: H3R17me2a, binder concentration: 500 nM",0.00767 ± 0.00072
same,peptide microarray binding signal,"[2]; peptide region: H3 11-23, peptide modifications: H3R17me2a, binder concentration: 10 nM",0.00328 ± 9.3e-05
same,peptide microarray binding signal,"[2]; peptide region: H3 11-23, peptide modifications: H3R17me2a, binder concentration: 100 nM",0.00921 ± 0.0033
same,peptide microarray binding signal,[3]; [13],0.001001 ± 8.5e-06
same,peptide microarray binding signal,[3]; [14],0.000742
same,peptide microarray binding signal,[4]; [13],0.00116 ± 7.7e-05
same,peptide microarray binding signal,[4]; [14],0.00156 ± 3e-05
